The results in this text go back to PubChem BioAssay AID488890 (Southern Research Specialized Biocontainment Screening …, 2010).

Out of some 320,000 compounds screened, about 1,300 (0.41%) were called active. Inconclusive results (about 3%) are left out. How the calls were made is not given here. Only a sample is shown. Entries with a potency or affinity are not part of this list.

This experiment in a line: growth inhibition of non-replicating M. tuberculosis (AID 488890).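 Further: plate controls were DMSO cells for no effect and high antibiotic wells for full effect.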 The settings on record: Mycobacterium tuberculosis non-replicating, at 25 µM, stronger effect = higher value.
As to `CN1CC(=O)NC1=NC(=O)c1cc(F)c(F)cc1Cl`, the inhibition was -0.31%.
For the compound `CN1CC(=O)N/C1=N\C(=O)Nc1ccc(O)cc1`, the inhibition is -12.3%.
Consider `COc1ccc(C2NC(=S)NC(C)=C2C(=O)Nc2ccccn2)cc1OC` (stereo not drawn), for which the inhibition is -7.65%.
As for `Cc1ccc(COC(=O)c2cc(S(=O)(=O)N3CCOCC3)ccc2C)cc1`, the inhibition worked out at 40.1%.
For the compound `COc1ccc(/C(C)=N/NC(=O)c2ccncc2)cc1`, the inhibition was 67.2%.
The value for `C/C(=N\NC(=O)c1ccncc1)c1cc2ccccc2o1` was 69.3%; that for `C/C(=N/NC(=O)c1ccncc1)c1cc2ccc(O)cc2oc1=O` was 78.4%.
On to `COc1ccc2oc(=O)c(/C(N)=N/NC(=O)c3ccncc3)cc2c1`, for which the inhibition came to 61.4%.
With `O=C(CCC(=O)N1CCOCC1)NCCc1ccc(F)cc1`, the inhibition worked out at 5.21%.
Consider `CC(C)C(NCC(=O)Nc1ccccc1C(=O)NC1CC1)c1ccccc1` (stereo not drawn), for which the inhibition came out at 19.6%.
The same measure for `CCC(C)(C)NS(=O)(=O)c1cc(CN2C(=O)c3cccnc3C2=O)ccc1OC`: 17.1%; for `O=C1CC2(CCCCC2)Oc2ccc(OCC(=O)N3CCOCC3)cc21`: 43.3%; for `CCOC(=O)N1CCN(C(=O)COc2ccc3c(c2)C(=O)CC2(CCN(C(C)=O)CC2)O3)CC1`: -4.94%.
The same measure for `O=C(CCNc1cc(Cl)cc(Cl)c1)c1ccco1`: -7.67%.
The value for `O=C(Nc1ccc(Cl)c(C(F)(F)F)c1)c1ccco1` was 71.2%; that for `O=C(CCNC(=O)c1ccco1)Nc1ccc(Cl)c(C(F)(F)F)c1` was 4.07%.
For the compound `COc1ccc(C(=O)CCNc2cccc(Cl)c2)cc1`, the inhibition was determined as 73.7%.
The same measure for `O=C(CNC(=O)c1ccco1)Nc1cccc(Cl)c1`: -9.33%; for `COc1ccc(C(=O)CC(=O)c2ccc(OC)cc2)cc1`: 19.6%; for `O=C(/C=C/Nc1ccc(F)cc1)c1ccco1`: -1.7%.
The value for `O=C(CNC(=O)c1ccco1)Nc1ccc(F)cc1` was -22.8%; that for `O=C(CN1C(=O)NC2(CCCCC2)C1=O)N1CCN(c2ncccn2)CC1` was 3.11%; that for `CC(C)(SC(=S)N1CCCCCC1)C(=O)O` was 13.4%.
In the case of `CC1=C(C(=O)NCc2ccc3c(c2)OCO3)C2(CCC(C)CC2)OC1=O` (stereo not drawn), the inhibition amounted to 1.75%.
Turning to `COc1ccccc1-n1cnnc1SC(C)C(=O)Nc1ccc(NC(C)=O)cc1` (stereo not drawn), the inhibition was -12.2%.
Turning to `Oc1c(C(c2ccc(F)cc2)N2CCc3ccccc3C2)sc2ncnn12` (stereo not drawn), the inhibition is 13.3%.
The same measure for `Cc1cc(C)cc(OCc2nnc(SCC(=O)c3ccccc3)o2)c1`: -6.78%; for `C/C(N)=C(/C#N)C(=O)CSc1nnc(C)n1-c1ccccc1`: -16.6%; for `O=C(O)C(F)(F)S(=O)(=O)O`: -5.17%.
For the compound `Cc1cccc(NC2=NC3(CCCCC3)N=C(N)N2)c1`, the inhibition was found to be 22.2%.
The value for `Cc1ccc(C)c(NC(=S)NCc2ccc3c(c2)OCO3)c1` was 79.5%; that for `CC(=O)Nc1ccc(Nc2ccc3nonc3c2[N+](=O)[O-])cc1` was 1.34%; that for `COc1cccc(CNC(=O)CCNS(=O)(=O)c2ccc3[nH]c(=O)oc3c2)c1` was -5.61%.

The term inhibition denotes the relative decrease from the control value, in per cent.
